In the library only some 4% were active in any assay of this set; here they are far more common.
TROY NFkB inh: inhibitors of TROY-driven NF-kB signaling, primary screen, Q293 LMP1-TROYcd cells, NF-kB luciferase, uHTS. Q293 LMP1-TROYcd NF-kB luciferase reporter, 4 h. inhibition, % at 10 µM. actives 0.98% (n = 360,000);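 active = compounds whose plate-normalised and pattern-corrected inhibition of the luciferase reporter signal at the single screening dose is 50% or more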
TWEAK-Fn14 inh: inhibitors of TWEAK-Fn14 signaling, primary screen, luciferase reporter cells, uHTS | TWEAK-stimulated Fn14 reporter cells, luciferase luminescence, 8 h | inhibition, % at 10 µM | actives 2% (n = 360,000) | AID 1159606, 2016; in the data active = inhibition above about 50%
HIF-2a inh: HIF-2a reporter inhibitors, primary screen, luminescence, 786-0 RCC cells; AID 624352, 2012; actives 0.72% (n = 360,000); 786-0 RCC cells HIF-2a reporter, luciferase luminescence, overnight; inhibition, % at 18.8 µM;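 active = inhibition of the luminescence signal of 40% or more relative to plate controls, in a single-dose primary screen at 18.75 µM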
MITF TRPM1 inh: inhibitors of MITF-dependent TRPM1 promoter reporter, primary screen, cell-based, SK-MEL-5, single point, luciferase; SK-MEL-5 TRPM1 promoter luciferase, 24 h; inhibition, % at 12.5 µM; actives 0.83% (n = 330,000);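 active = mean inhibition across replicates of 60% or more, whatever share of single replicates reaches that level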
Peg3 prom inh: Peg3 promoter-driven luciferase inhibitors, primary screen, cell-based, HeLa, luciferase luminescence; HeLa PEG-Prom luciferase reporter, overnight; inhibition, % at 20 µM; actives 1.7% (n = 360,000);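 active = inhibition of at least 50% at 20 µM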
EBV LMP1 NFkB: EBV LMP1-driven NF-kappaB luciferase reporter inhibitors, primary screen, cell-based, luminescence, single point. LMP1-induced NF-kappaB luciferase reporter cells. inhibition, % at 12.5 µM. actives 0.69% (n = 350,000); in the data active = inhibition above about 41%;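 also: 0% = neutral control wells and 100% = reference inhibitor control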
Mdm2-MdmX confirm: retested Mdm2-MdmX interaction blockers, confirmation, cell-based, luminescence, single concentration, set 2; inhibition, % at 8 µM; AID 504601, 2011; shares compounds with HIF-2a inh; SaOS-2 split-luciferase Mdm2/MdmX complementation; actives 99% (n = 740);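 active = mean inhibition of the luminescence signal across two replicates at or above 26 percent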
Target sequence (O15151 whole entry, looked up): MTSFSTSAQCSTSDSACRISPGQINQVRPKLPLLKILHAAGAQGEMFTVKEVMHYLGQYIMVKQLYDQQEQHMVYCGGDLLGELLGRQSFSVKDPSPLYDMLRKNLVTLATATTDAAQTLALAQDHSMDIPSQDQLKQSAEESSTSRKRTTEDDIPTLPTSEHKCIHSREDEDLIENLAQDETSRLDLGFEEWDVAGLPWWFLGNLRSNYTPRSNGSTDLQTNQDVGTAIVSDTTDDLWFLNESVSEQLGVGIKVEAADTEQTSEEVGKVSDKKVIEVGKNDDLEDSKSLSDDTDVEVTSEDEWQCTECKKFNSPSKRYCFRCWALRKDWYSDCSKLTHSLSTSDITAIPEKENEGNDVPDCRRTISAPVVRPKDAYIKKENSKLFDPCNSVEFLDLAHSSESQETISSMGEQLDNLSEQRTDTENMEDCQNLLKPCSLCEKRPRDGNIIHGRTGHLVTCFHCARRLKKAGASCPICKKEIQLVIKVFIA
Target sequence (Q00987 whole entry, looked up): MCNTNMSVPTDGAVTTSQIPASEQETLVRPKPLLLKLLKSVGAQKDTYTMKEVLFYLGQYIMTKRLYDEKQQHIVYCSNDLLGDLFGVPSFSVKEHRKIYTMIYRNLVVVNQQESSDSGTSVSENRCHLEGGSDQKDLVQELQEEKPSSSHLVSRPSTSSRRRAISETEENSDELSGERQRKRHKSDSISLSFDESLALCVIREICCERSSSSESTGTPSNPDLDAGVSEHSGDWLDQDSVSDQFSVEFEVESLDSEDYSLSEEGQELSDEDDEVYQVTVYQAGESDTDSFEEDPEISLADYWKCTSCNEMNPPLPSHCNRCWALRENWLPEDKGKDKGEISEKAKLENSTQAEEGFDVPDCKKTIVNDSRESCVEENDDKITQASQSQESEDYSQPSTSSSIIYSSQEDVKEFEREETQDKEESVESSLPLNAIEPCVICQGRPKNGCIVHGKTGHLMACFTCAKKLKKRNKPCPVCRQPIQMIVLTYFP
HIF-2a inh conf: HIF-2a reporter inhibitor retest, confirmation, luminescence, 786-0 RCC cells; shares compounds with HIF-2a inh; HIF-2a luciferase reporter luminescence, overnight; inhibition, % at 18.8 µM; actives 56% (n = 1,800); AID 651580, 2012;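 active = mean inhibition across four replicates of at least 40 percent at the single tested concentration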
HIF-1a cs: HIF-1a luciferase reporter signal reduction – MiaPaCa-2 cells, single concentration, counter-screen for HIF-2a inhibitor project, confirmation | MiaPaCa-2 HIF-1a luciferase reporter, desferoxamine, overnight | inhibition, % at 18.8 µM | shares compounds with HIF-2a inh | actives 72% (n = 1,800);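 active = mean inhibition of the reporter signal across four replicates at the single tested dose of 50% or more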
Numbers without * were called inactive; nt = no result shown.

SMILES | TROY NFkB inh | TWEAK-Fn14 inh | HIF-2a inh | MITF TRPM1 inh | Peg3 prom inh | EBV LMP1 NFkB | HIF-2a inh conf | HIF-1a cs | others
Cc1[nH]c2ccccc2c1/C=N/Nc1nc(Nc2ccccc2)nc(N2CCOCC2)n1 | -20 | 30 | -124 | -65 | -12 | 12 | nt | nt
O=C(Cn1ncc(Cl)c(Cl)c1=O)c1ccc(Cl)cc1 | 13 | 83* | 96* | 80* | 108* | -78 | -7 | 106*
Cc1scc(C(=O)N/N=C/c2ccc([N+](=O)[O-])o2)c1C | -22 | 5 | 61* | 100* | 9 | 5 | 62* | 84*
COCCCNC(=O)CCc1c(C)c2cc3c(C)coc3cc2oc1=O | -11 | 5 | -4 | -3 | 7 | -5 | nt | nt
CC(C)(C)NC(=O)CSc1nc(-c2ccc(F)cc2)cs1 | -48 | -7 | -296 | -70 | -260 | -19 | nt | nt
CCN(CC)CCNC(=O)c1ccc(NC(=O)c2cc(S(=O)(=O)N3CCCCC3)ccc2N2CCOCC2)cc1 | -11 | -2 | 13 | -17 | 9 | -9 | nt | nt
Cc1cc(C(=O)Nc2ccc(CC(=O)O)cc2)c(C)o1 | 10 | 49 | 49* | 11 | -17 | 1 | 60* | 44
NC1=NC[C@H](CC2CCCCC2)N1CCc1cc(C(F)(F)F)cc(C(F)(F)F)c1 | -1 | -16 | 98* | 5 | 101* | 7 | -5 | 106* | Mdm2-MdmX confirm=100*
COC(=O)c1cc(=O)n(Cc2cccs2)c(=Nc2ccc(F)cc2)s1 | 4 | 56* | 66* | nt | 81* | 1 | 39 | 106*
COc1ccc(OCc2n(CC(=O)OC3CC(C)CCC3C(C)C)c3ccccc3[n+]2C)cc1 (stereo not drawn) | 47 | 42 | 95* | 82* | 100* | 2 | -5 | 103* | Mdm2-MdmX confirm=102*
COc1cccc(CNC(=O)c2cc3oc4ccccc4c3n2C)c1OC | -12 | -109 | -18 | 10 | -6 | 11 | nt | nt | Mdm2-MdmX confirm=100*
COC(=O)c1sccc1NC(=O)Nc1ccc(C)c(C)c1 | 44 | 23 | -220 | -51 | -226 | -18 | nt | nt
CCn1c(COc2cccc3ccccc23)nnc1SCC(=O)OC1CCCCC1 | 9 | -6 | 58* | -6 | 10 | 2 | 14 | -10
NNC(=O)c1c(O)c2cccc3c2n(c1=O)CCC3 | 8 | 6 | 19 | 2 | 2 | 6 | nt | nt
O=C(NC1CCCCC1)N(c1ccccc1)c1nnc(-c2cccc([N+](=O)[O-])c2)s1 | -32 | -30 | -194 | nt | -149 | -8 | nt | nt
O=C(NC1CCCC1)c1cc(COc2ccc3ncccc3c2)on1 | 29 | 25 | 3 | 17 | -39 | 28 | nt | nt
CCOC(=O)C(C#N)=CN1CCNc2ccccc21 | -8 | 28 | -21 | -23 | -10 | -4 | nt | nt
COc1ccccc1Cn1c(=O)c2ccccc2n2c(SCc3csc(C)n3)nnc12 | -10 | -8 | 19 | 5 | 15 | 1 | nt | nt
COc1ccc(Cl)cc1NC(=O)C1CCCN(c2ncnc3c2nc2n3CCCCC2)C1 (stereo not drawn) | 10 | -2 | -3 | 1 | 30 | 8 | nt | nt
Cc1cc(C)c(S(=O)(=O)c2ccccc2C(C)C)c(=O)[nH]1 | 8 | 1 | 10 | -9 | 14 | 0 | nt | nt
CCOc1ccccc1NC(=O)c1nc(S(=O)(=O)Cc2ccccc2)ncc1Cl | 75* | 74* | 90* | 78* | 99* | -30 | 99* | 104*
